aSyn yeast inh: alpha-synuclein toxicity inhibition in yeast; Yeast expressing alpha-synuclein, growth rescue, BacTiter-Glo, 24 h; Potency, µM (series often up to 46.1 µM), usual class: activators; hit rate 0.14% among 370,000; AID 652106; note: nearly all actives have a fitted effect of over 65% in size
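Rescue of yeast growth: cells expressing toxic alpha-synuclein, induced in galactose at OD600 0.02, incubated with compound 24 h at 30 C. ATP luminescence quantified growth; inhibitors of toxicity appear as activators.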
Rango-impB inh: inhibitors of Rango-importin beta complex formation; Rango CFP/YFP FRET sensor + importin beta, 45 min; Potency, µM (series often up to 92.2 µM); hit rate 0.031% among 340,000; AID 540263; calls by dose curve; note: nearly all actives have a fitted effect of over 15% in size
Target sequence (Q14974 whole entry, looked up): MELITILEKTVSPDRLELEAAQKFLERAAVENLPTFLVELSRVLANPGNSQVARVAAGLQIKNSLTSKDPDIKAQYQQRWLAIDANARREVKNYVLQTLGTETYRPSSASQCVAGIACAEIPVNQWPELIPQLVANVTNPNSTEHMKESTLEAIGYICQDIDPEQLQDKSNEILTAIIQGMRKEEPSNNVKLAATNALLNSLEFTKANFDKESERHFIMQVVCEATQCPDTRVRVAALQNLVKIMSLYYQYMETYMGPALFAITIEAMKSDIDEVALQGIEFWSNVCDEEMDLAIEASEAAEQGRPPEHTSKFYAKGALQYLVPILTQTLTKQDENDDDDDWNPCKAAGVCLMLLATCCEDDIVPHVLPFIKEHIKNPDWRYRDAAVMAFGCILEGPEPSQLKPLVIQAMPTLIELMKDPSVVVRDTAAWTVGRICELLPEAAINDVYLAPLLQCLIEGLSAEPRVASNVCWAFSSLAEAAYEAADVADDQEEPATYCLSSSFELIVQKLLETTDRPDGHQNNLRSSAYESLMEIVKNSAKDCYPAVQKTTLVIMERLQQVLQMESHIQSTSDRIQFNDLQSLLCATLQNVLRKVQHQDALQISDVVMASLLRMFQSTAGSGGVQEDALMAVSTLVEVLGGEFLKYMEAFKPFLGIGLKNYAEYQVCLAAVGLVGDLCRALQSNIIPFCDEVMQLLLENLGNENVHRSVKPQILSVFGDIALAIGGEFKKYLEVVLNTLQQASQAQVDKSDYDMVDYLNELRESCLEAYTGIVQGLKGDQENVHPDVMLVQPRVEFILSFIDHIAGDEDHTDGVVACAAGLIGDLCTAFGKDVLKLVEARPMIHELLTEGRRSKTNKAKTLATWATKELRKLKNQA
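FRET biosensor (snurportin 1 IBB flanked by EYFP and cerulean), 50 nM, with compound 5 min, then 0.125 microM importin beta in PBS, 1 mM DTT, 0.02% Tween-20, 0.1% BSA. CFP/YFP ratio read after 45 min at room temperature; pre-read flags interference.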
Abeta yeast res: restores growth of yeast expressing A-beta42 peptide; hit rate 0.063% among 410,000; Potency, µM (titrated, usually from 46.1 µM), actives largely listed as activators; yeast expressing A-beta42, growth rescue, OD600, 48 h; response scale: 0% DMSO, 100% iron-clioquinol control; note: nearly all actives have a fitted effect of over 55% in size
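Yeast A-beta toxicity model in growth medium with pinned compounds, 48 h at 30 C; growth read as absorbance at 600 nm. Normalized to FeCl3/clioquinol equimolar mix (positive) and DMSO (negative).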
TDP-43 yeast inh: TDP-43 toxicity inhibition in yeast. TDP-43 expressing yeast growth rescue, BacTiter-Glo, 24 h. Potency, µM (highest dose often 46.1 µM), actives largely listed as activators. hit rate 1.8% among 410,000. AID 652104; note: nearly all actives have a fitted effect of over 50% in size
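Cell-based yeast growth screen: TDP-43 expression induced in galactose, inoculum OD600=0.02 after raffinose pregrowth to mid-log. Read-out BacTiter-Glo luminescence at 24 hr, 30 deg C; inhibition of toxicity seen as signal increase.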
S-ASM inh: human S-ASM enzyme inhibition; hit rate 0.006% among 340,000; placental ASM, HMU-PC fluorogenic substrate, 60 min; Potency, µM (titrated, usually from 57.5 µM), most hits filed as inhibitors
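Steps: dispense placental human ASM, pin compound, wait 10 min at room temperature, add HMU-PC0 substrate at 9 uM final, incubate 60 min at 37 °C, add stop solution raising pH to 10, read fluorescence.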
Rango dissoc inh: inhibitors of RanGTP-induced Rango-importin beta complex dissociation; Biochemical FRET Rango-importin beta, RanGTP-induced dissociation; Potency, µM (titrated, usually from 46.1 µM); hit rate 0.071% among 340,000; AID 540253; calls by dose curve; note: nearly all actives have a fitted effect of over 45% in size
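Rango/importin beta premix (0.1/0.25 uM final), PBS + 1 mM DTT + 0.02% Tween-20 + 0.1% BSA; cpd 5 min RT; FRET pre-read; + RanGTP-RCC1 (0.6 uM Ran, 2 mM GTP, 0.2 uM RCC1); 45 min RT; FRET post-read, ex 430, em 486/530 nm.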
Numbers stand for hits; [ ] = dose if it differs, or a comment. A selection: hits, their analogues and other compounds. The true share with any hit is near 2%. Unless noted, calls come from the whole dose curve; as a rule, active = well fitted curve in the direction sought with a large enough effect; inconclusive = small, poorly fitted or top-dose-only effect, or another doubt; inactive = no such curve, though single readings can be large; an effect the other way counts as inactive or inconclusive.

What do the screens show for `COc1ccc(/C=C/C(=O)Nc2nc(-c3cccs3)ns2)cc1OC`?
Abeta yeast res: inactive; TDP-43 yeast inh: inactive

What do the screens show for `Cc1ccc(C(=O)NCc2ccc(Cl)c(Cl)c2)o1`?
aSyn yeast inh: inactive; Rango-impB inh: inactive; Abeta yeast res: inactive; TDP-43 yeast inh: inconclusive; S-ASM inh: inactive; Rango dissoc inh: inactive

Results for CCOC(=O)c1c(S(=O)(=O)N2CCC(C(=O)Nc3cccc(C)n3)CC2)c(C)n(C)c1C ?
Abeta yeast res: inactive; TDP-43 yeast inh: inactive

What do the screens show for `COc1ccc(OC(=O)OCc2ccccc2)cc1`?
aSyn yeast inh: inactive; Abeta yeast res: inactive; TDP-43 yeast inh: inactive

What do the screens show for `COc1cc(NC(=O)c2cccs2)c(OC)cc1NC(=O)c1cccs1`?
aSyn yeast inh: inactive; Rango-impB inh: inconclusive; Abeta yeast res: inactive; TDP-43 yeast inh: inactive; S-ASM inh: inactive; Rango dissoc inh: 18µM

How did CC(=O)c1ccc(NC(=O)c2ccc(CSc3ccccc3)o2)cc1 do in these assays?
aSyn yeast inh: inactive; Rango-impB inh: inactive; Abeta yeast res: inactive; TDP-43 yeast inh: 15.8µM; S-ASM inh: inactive; Rango dissoc inh: inactive

What do the screens show for `C=CCNC1=C(Cl)C(=O)N(c2cccc(Cl)c2Cl)C1=O`?
aSyn yeast inh: inactive; Rango-impB inh: inconclusive; Abeta yeast res: inactive[9.22 µM]; TDP-43 yeast inh: 15.8µM; S-ASM inh: inactive; Rango dissoc inh: inconclusive

How did CC(C)N(Cc1ccccc1)C(=S)NC(=O)C1(C)CC1(Cl)Cl (stereo not given) do in these assays?
aSyn yeast inh: inactive; Rango-impB inh: inactive; Abeta yeast res: inconclusive; TDP-43 yeast inh: 35µM; S-ASM inh: inactive; Rango dissoc inh: inactive

How did Cc1nc2c(nc1C)C(=O)c1ccccc1C2=O do in these assays?
aSyn yeast inh: inactive; Rango-impB inh: inactive; Abeta yeast res: inactive; TDP-43 yeast inh: 17.8µM; S-ASM inh: inactive; Rango dissoc inh: inactive

Results for O/N=C(\c1ccc(Cl)cc1)c1ncc(C(F)(F)F)cc1Cl ?
aSyn yeast inh: inactive; Rango-impB inh: inactive; Abeta yeast res: inactive; TDP-43 yeast inh: 12.6µM; S-ASM inh: inactive; Rango dissoc inh: inactive

Results for CC1(C(=O)NC(=S)N(CCC#N)c2ccccc2)CC1(Cl)Cl (stereo not given) ?
aSyn yeast inh: inactive; Rango-impB inh: inactive; Abeta yeast res: inactive; TDP-43 yeast inh: inactive; S-ASM inh: inactive; Rango dissoc inh: inactive

Results for O=C(CCN1C(=O)C2C3C=CC(C3)C2C1=O)NC1CCCc2ccccc21 (stereo not given) ?
aSyn yeast inh: inactive; Rango-impB inh: inactive; Abeta yeast res: inactive; TDP-43 yeast inh: inactive; S-ASM inh: inactive; Rango dissoc inh: inactive

How did Cc1ccc(C)c2c1cc(C)c1nnc(SCC(=O)c3cccs3)n12 do in these assays?
aSyn yeast inh: inactive; Rango-impB inh: inactive; Abeta yeast res: inactive; TDP-43 yeast inh: 22µM; S-ASM inh: inactive; Rango dissoc inh: inactive

How did C/C=C/c1ccc(O)c(OC)c1 do in these assays?
aSyn yeast inh: inactive; Rango-impB inh: inactive; Abeta yeast res: inactive; TDP-43 yeast inh: inactive; S-ASM inh: inactive; Rango dissoc inh: inactive

How did Cc1cccc(OCCSCc2nc3ccccc3[nH]2)c1 do in these assays?
aSyn yeast inh: inactive; Rango-impB inh: inconclusive; Abeta yeast res: inactive; TDP-43 yeast inh: inactive; S-ASM inh: inactive; Rango dissoc inh: inactive

What do the screens show for `O=C1NN=C(c2ccc(Cl)cc2)CC1c1cccc(Br)c1` (stereo not given)?
aSyn yeast inh: inconclusive; Rango-impB inh: inactive; Abeta yeast res: inactive; TDP-43 yeast inh: 12.6µM; S-ASM inh: inconclusive; Rango dissoc inh: inactive

Results for CCN(CC)S(=O)(=O)c1ccc2c(c1)N(CC(=O)NCCCN1CCN(c3cc(C)ccc3C)CC1)C(=O)CO2 ?
Abeta yeast res: inactive; TDP-43 yeast inh: inactive

How did CCCn1c(CC)nc([N+](=O)[O-])c1S(=O)(=O)c1ccccc1 do in these assays?
aSyn yeast inh: inactive; Rango-impB inh: inactive; Abeta yeast res: inactive; TDP-43 yeast inh: 25µM; S-ASM inh: inactive; Rango dissoc inh: inactive

How did COc1ccc(-c2cn3nc(N4CCC(C(=O)Nc5cccc(OC)c5)CC4)sc3n2)cc1 do in these assays?
Abeta yeast res: inactive; TDP-43 yeast inh: inactive

Results for O=[N+]([O-])c1nn(-c2ccc3c(c2)OCCO3)n(O)c1=NCCCO ?
aSyn yeast inh: inactive; Rango-impB inh: inactive; Abeta yeast res: inactive; TDP-43 yeast inh: inactive; S-ASM inh: inactive; Rango dissoc inh: inactive

What do the screens show for `CC1CCCN(C(=O)Cn2ncc3c([nH]c4ccccc43)c2=O)C1` (stereo not given)?
Abeta yeast res: inactive; TDP-43 yeast inh: inactive

How did CCCN(CCC)C(=O)c1cc2c(=O)n3cccc(C)c3nc2s1 do in these assays?
aSyn yeast inh: inactive; Rango-impB inh: inactive; Abeta yeast res: inactive; TDP-43 yeast inh: inactive; S-ASM inh: inactive; Rango dissoc inh: inactive

What do the screens show for `Cc1ccc(S(=O)(=O)c2nnn(-c3ccc(F)c(Cl)c3)c2N)cc1`?
Abeta yeast res: inactive; TDP-43 yeast inh: inactive

What do the screens show for `O=C(c1cccs1)N1CCN(c2nnc(-c3ccccc3)c3ccccc23)CC1`?
aSyn yeast inh: inactive; Rango-impB inh: inactive; Abeta yeast res: inactive; TDP-43 yeast inh: 17.8µM; S-ASM inh: inactive; Rango dissoc inh: inactive

Results for N#CC(C(=O)c1ccccc1Cl)=C1SCCCS1 ?
aSyn yeast inh: inactive; Rango-impB inh: inactive; Abeta yeast res: inactive; TDP-43 yeast inh: 35.5µM; S-ASM inh: inactive; Rango dissoc inh: inactive

How did Nc1ccc2c(c1Br)Cc1ccccc1-2 do in these assays?
aSyn yeast inh: inactive; Rango-impB inh: inactive; Abeta yeast res: inactive; TDP-43 yeast inh: 35.5µM; S-ASM inh: inconclusive; Rango dissoc inh: inactive

What do the screens show for `COc1cc2c(NC3CCN(C)CC3)nc(N3CCCN(C)CC3)nc2cc1OCCCC(C)C`?
aSyn yeast inh: inactive

What do the screens show for `O=C(NC1CCCC1)c1ccccc1OCc1ccccc1`?
aSyn yeast inh: inactive; Rango-impB inh: inactive; Abeta yeast res: inactive; TDP-43 yeast inh: 20µM; S-ASM inh: inactive; Rango dissoc inh: inactive

How did Cc1ccc(S(=O)(=O)N2CCN(c3nc(-n4cccn4)nc4ccccc34)CC2)cc1 do in these assays?
aSyn yeast inh: inactive

What do the screens show for `N#CC1(c2ccccc2)CCCN1C(=O)c1ccccc1Cl` (stereo not given)?
aSyn yeast inh: inactive; Rango-impB inh: inactive; Abeta yeast res: inactive; TDP-43 yeast inh: inactive; S-ASM inh: inactive; Rango dissoc inh: inactive

How did COC(=O)c1ccc(CSc2nc(C(F)F)cc(C)c2C#N)o1 do in these assays?
aSyn yeast inh: inactive; Rango-impB inh: inactive; Abeta yeast res: inactive; TDP-43 yeast inh: 11.2µM; S-ASM inh: inactive; Rango dissoc inh: inactive

What do the screens show for `COc1cc(Nc2nc(-c3ccccc3)c3cc(C)ccc3n2)cc(OC)c1OC`?
aSyn yeast inh: inactive; Rango-impB inh: inactive; Abeta yeast res: inactive; TDP-43 yeast inh: 20µM; S-ASM inh: inactive; Rango dissoc inh: inactive

What do the screens show for `O=C(C1CCC(=O)N(C2CCCCCC2)C1)N1CCN(c2ccccc2Cl)CC1` (stereo not given)?
aSyn yeast inh: inactive; Rango-impB inh: inactive; TDP-43 yeast inh: 35µM; S-ASM inh: inactive; Rango dissoc inh: inactive

How did Cc1cc(Br)cc2c(C(=O)OCC(=O)c3ccccc3)cc(-c3ccccc3)nc12 do in these assays?
Abeta yeast res: inactive; TDP-43 yeast inh: inactive

How did S=c1[nH]nc(-c2ccc(Cl)cc2)n1-c1ccc2c(c1)OCCO2 do in these assays?
aSyn yeast inh: inactive; Rango-impB inh: inactive; Abeta yeast res: inactive; TDP-43 yeast inh: inactive; S-ASM inh: inactive; Rango dissoc inh: inactive

Screening data from PubChem BioAssay.
